Results: article PMC4552634, “A New Set of Chemical Starting Points with Plasmodium falciparum Transmission-Blocking Potential for Antimalarial Drug Discovery” (PLoS ONE, 2015)
Among all 13,000 compounds or so, about 3,200 (25%) showed an effect of 50% or more. This is one part of the list.

System: P. falciparum stage V gametocytes
Set-up: BacTiter-Glo ATP luminescence viability of purified stage V gametocytes in 384-well plates, per cent inhibition versus DMSO
Conditions: 48 h, 5 µM; inhibitor

SMILES | % Inhibition
Cn1cnc(CCNC(=O)c2ccc(-c3cccc(-c4nc5ccccc5[nH]4)c3)cc2)c1 [TCMDC-132495] | -19.92%
CS(=O)(=O)CCCNCc1ccc(-c2cc3c(Nc4ccc(OCc5ccccc5)cc4)ncnc3cn2)o1 [TCMDC-138081] | 11.38%
CCOC(=O)c1ccc(NC(=O)N(Cc2ccc(-c3ccc(CN4CCNCC4)cc3)cc2)Cc2cccnc2)cc1 [TCMDC-139650] | 18.76%
Cc1cc(Cc2ccc(S(=O)(=O)c3cc4c(cc3O)CCN(C)CC4)cc2)ccc1Cl [TCMDC-135485] | 17.27%
COc1ccc(CNC(=O)c2cnc3c(O)cccc3c2Nc2cccc(NC(=O)c3ccc(Cl)c([N+](=O)[O-])c3)c2)cc1.O=C(O)C(F)(F)F [TCMDC-139609] | 35.62%
CCCCOc1cc2[nH]cc(C(=O)OCC)c(=O)c2cc1OCCCC [TCMDC-137523] | 63.76%
O=C(Nc1ccccc1Br)c1cn(-c2ccccc2)nc1-c1cccc([N+](=O)[O-])c1 [TCMDC-124624] | 18.14%
CN(c1ccccc1)S(=O)(=O)c1cccc(NC(=O)c2ccc(-n3ccnc3)c([N+](=O)[O-])c2)c1 [TCMDC-125320] | 19.17%
COc1cc2nc(N(C)CC3COc4ccccc4O3)nc(N)c2cc1OC.Cl (centres unmarked) [TCMDC-131889] | -22.31%
CC(Cc1ccc(OCCN2CCN(c3cccc(Cl)c3)CC2)cc1)NCC(O)c1cccc(Cl)c1 (centres unmarked) [TCMDC-131533] | 18.65%
CC(C)c1cc2c(ccc3nc(N)nc(N)c32)o1 [TCMDC-131930] | 25.15%
COc1ccc2nccc([C@@H](O)CN3CCC(NCc4cc5ccccn5n4)CC3)c2c1 [TCMDC-141025] | 65.1%
CCSc1nnc(C2CCCN(CC(=O)Nc3cc(C(F)(F)F)ccc3Cl)C2)n1CC (centres unmarked) [TCMDC-123540] | 7.83%
CC(=O)CSC(C=Cc1ccc(N(C)C)cc1)=Nc1ccccc1 [TCMDC-137558] | -4.21%
CN1CCC(c2ccc(NC(=O)c3ccc(-c4cccc(C(F)(F)F)c4)o3)cc2)CC1 [TCMDC-134195] | 6.508%
CC(C)c1ccc(CN2CCC(NC(=O)c3ccc(-c4ccccc4F)s3)CC2)cc1 [TCMDC-134345] | -26.31%
O=[N+]([O-])c1cccc(-c2ccc(C=NNc3cc(N4CCCC4)nc(N4CCCC4)n3)o2)c1 [TCMDC-124053] | 34.95%
C=CCOC(=O)N1CCC(CNCc2cccc(-c3ccc(-c4nc5ccccc5[nH]4)s3)c2)C1.O=C(O)C(F)(F)F (centres unmarked) [TCMDC-133036] | 38.09%
CN1CCN(c2ccnc3ccc(NC(=O)Nc4ccc(Cl)c(Cl)c4)cc23)CC1 [TCMDC-139321] | 12.28%
COc1ccc2nccc([C@@H](O)CN3CCC(NC(=O)/C=C/c4ccc(Cl)c(C(F)(F)F)c4)CC3)c2c1 [TCMDC-141110] | -13.82%
CCc1ccc(O)c(-c2cc(C(=O)Nc3ccc(OC)c(Cl)c3)[nH]n2)c1 [TCMDC-125072] | 5.954%
CCS(=O)(=O)Nc1ccc2[nH]cc(C3CCN(CCC4CCN(C(=O)/C=C/c5ccc(Cl)c(Cl)c5)CC4)CC3)c2c1 [TCMDC-139930] | 78.45%

SMILES | % Inhibition
O=C(NC1CCCCC1)N(Cc1ccc(-c2ccc(CNCc3ccc4c(c3)OCO4)cc2)cc1)C1CCN(Cc2ccccc2)CC1 [TCMDC-140641] | 57.56%
Cc1cccc2nc(-c3ccc(-c4ccc(NC(=O)Nc5ccc(Cl)cc5)cc4)s3)[nH]c12 [TCMDC-133176] | -22.37%
Cc1ccc(C(=O)NC2CC2)cc1-c1ccc2c(cnn2S(=O)(=O)c2ccc(F)cc2)c1 [TCMDC-138772] | 31.89%
Cc1cc(NC(=O)c2ccc(-c3ccccc3)cc2)no1 [TCMDC-123478] | 45.67%
O=C(Nc1ccc(CN2CCOCC2)cc1)c1ccc(-c2cc(Cl)ccc2Cl)o1 [TCMDC-125390] | -41.52%
CO/C(=C\C=C\c1cc2cc(Cl)ccc2[nH]1)C(=O)NCCCN1CCN(c2cc(Cl)ccc2OC)CC1 [TCMDC-139242] | 50.82%
Cc1ccc(Cn2ncc(N3CC(C)NC(C)C3)c(Cl)c2=O)cc1NC(=O)Nc1ccc(-c2ccccc2)cc1 (centres unmarked) [TCMDC-141937] | 14.65%
CN1CCN(CCCN(Cc2csc(-c3ccc(CNCc4ccccc4)cc3)n2)S(=O)(=O)c2ccccc2Cl)CC1 [TCMDC-141603] | 99.67%
CCOc1cc(C)ccc1N1CCN(CCCCNC(=O)c2ccc(NC(=O)c3ccc(Cl)cc3)cc2)CC1 [TCMDC-138523] | 2.314%
COc1ccc(-c2cnc3[nH]cc(-c4ccncc4)c3c2)cc1OC [TCMDC-135853] | 140.3%
O=C(O)C(F)(F)F.c1cncc(CCNCc2cccc(-c3ccc(-c4nc5ccccc5[nH]4)s3)c2)c1 [TCMDC-132877] | -12.84%
O=C1COc2ccc3ccccc3c21 [TCMDC-123508] | 4.476%
Cc1ccc2[nH]c(C3CCCNC3)c(-c3ccncc3)c2c1 (stereo not drawn) [TCMDC-134505] | 76.33%
CCCCc1ccc(S(=O)(=O)Nc2ccc3c(c2)CCN(Cc2c[nH]c4cnccc24)CC3)cc1 [TCMDC-136797] | -5.765%
O=C(O)C(F)(F)F.c1cc(-c2ccc(CN3CCN(c4ccncc4)CC3)cc2)cc(-c2nc3ccccc3[nH]2)c1 [TCMDC-132556] | 5.696%
CN(C)CCN(C)Cc1ccc(-c2cccc(NC(=O)c3ccc(Cl)cc3)c2)cc1 [TCMDC-132631] | 0.8563%
CC(C)CNCc1cccc(-c2cccc(CNc3ccc4ncccc4c3)c2)c1 [TCMDC-140718] | 9.838%
CCOC(=O)C1CCN(CCCNC(=O)/C(=C/C=C/c2cc3cc(Cl)c(Cl)cc3[nH]2)OC)CC1 [TCMDC-139356] | -1.751%
CN(CCN)Cc1ccc(-c2ccc(-c3nc4ccc(F)cc4[nH]3)s2)cc1 [TCMDC-132819] | 40.81%
Cc1ccc(CNC(=O)[C@H](CCCN)Nc2cc(C)nc(NCC3CCCCC3)n2)cc1 [TCMDC-134923] | 95.63%
O=C1CCCN1CCCNCc1ccc(-c2ccc(-c3nc4ccc(F)cc4[nH]3)s2)cc1 [TCMDC-132756] | -11.94%
CC1(C)N=C(N)N=C(N)N1OCCCCCOc1ccccc1 [TCMDC-131319] | -2.033%
